# Experiments:
# Settings in all cases: concentration: 1 μM, replicates: in singlicate; n = 1
# CSNK1G1 = system: CSNK1G1
# CSNK1G2 = system: CSNK1G2
# CSNK1G3 = system: CSNK1G3
# CSNK2A1 = system: CSNK2A1
# CSNK2A2 = system: CSNK2A2
# CTK = system: T1, CTK
# T1 construct: gene MATK
# DAPK1 = system: DAPK1
# DAPK2 = system: DAPK2
# DAPK3 = system: DAPK3
# DCAMKL1 = system: T2, DCAMKL1
# T2 construct: gene DCLK1
# DCAMKL2 = system: T3, DCAMKL2
# T3 construct: gene DCLK2
# DCAMKL3 = system: T4, DCAMKL3
# T4 construct: gene DCLK3
# DDR1 = system: DDR1
# DDR2 = system: DDR2
# DLK = system: T5, DLK
# T5 construct: gene MAP3K12
# DMPK2 = system: T6, DMPK2
# T6 construct: gene CDC42BPG
# DMPK = system: DMPK
# DRAK1 = system: T7, DRAK1
# T7 construct: gene STK17A
# DRAK2 = system: T8, DRAK2
# T8 construct: gene STK17B
# DYRK1A = system: DYRK1A
# 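Note: KINOMEscan kinase panel screen.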
Structure (SMILES),%Inh (CSNK1G1) [%],%Inh (CSNK1G2) [%],%Inh (CSNK1G3) [%],%Inh (CSNK2A1) [%],%Inh (CSNK2A2) [%],%Inh (CTK) [%],%Inh (DAPK1) [%],%Inh (DAPK2) [%],%Inh (DAPK3) [%],%Inh (DCAMKL1) [%],%Inh (DCAMKL2) [%],%Inh (DCAMKL3) [%],%Inh (DDR1) [%],%Inh (DDR2) [%],%Inh (DLK) [%],%Inh (DMPK2) [%],%Inh (DMPK) [%],%Inh (DRAK1) [%],%Inh (DRAK2) [%],%Inh (DYRK1A) [%]
Clc1ccc(-c2nn3ncccc3c2-c2ccnc(Nc3ccc4c(c3)OCCO4)n2)cc1 [GW829116],0,42,23,0,8,36,0,0,0,7,0,0,98.5,95.9,0,92.9,0,0,0,0
CN1CCN(CCCNc2nccc(-c3c(-c4ccc(F)cc4)nn4cc(C(F)(F)F)ccc34)n2)CC1 [GW621581],0,0,16,0,0,0,0,0,100,0,0,25,100,81,16,0,0,33,0,5
COc1cc2c(cc1OCCN1CCNCC1)ncc1c3ccc(C#N)cc3[nH]c21,0,0,4,63,92.4,15,14,4,4,38,3,4,0,1,85,0,5,99.5,99.6,93.1
CN1CCN(Cc2cccc(-c3ccc4c(Nc5ccc(Oc6ccccc6)cc5)ccnc4c3)c2)CC1 [GW578342],18,1,2,0,0,0,100,6,25,13,1,59,9,33,41,0,0,10,0,1
CN(C)S(=O)(=O)c1cc(-c2ccc3nccc(-c4cccc(S(N)(=O)=O)c4)c3c2)cnc1N [GSK1669921],22,0,33,11,4,12,0,8,3,28,6,0,100,5,0,0,10,0,0,37
COc1cccc(-c2ccc3c(NC(=O)C4CC4)n[nH]c3n2)c1 [SB-710903],0,0,10,0,79,0,0,0,13,21,0,6,0,52,72,0,0,2,4,52
COc1ccc(Nc2nccc(NCCNC(=O)c3cc4ccccc4s3)n2)cc1 [GSK1379896],54,0,27,0,15,0,4,2,0,10,0,0,0,15,0,0,0,0,0,0
CC(C)c1nc(-c2cccc(NS(=O)(=O)c3c(F)cccc3F)c2F)c(-c2ccnc(Nc3ccc(N4CCOCC4)nc3)n2)s1 [GSK2008607],21,0,6,7,32,55,2,1,34,57,46,82,99.3,88,93.2,20,0,0,0,0
Cc1cccc(NC(=O)Nc2ccc(Oc3ncnc4ccn(C)c34)cc2)c1,0,10,5,0,0,0,0,0,0,45,0,0,99.3,98.7,0,0,0,0,0,0
CN(c1ccc(NC(=O)Nc2cc(C(F)(F)F)ccc2F)cc1)c1ccnc(Nc2ccc(S(N)(=O)=O)cc2)n1 [GW809893],5,0,18,13,0,23,0,0,0,3,2,6,97.6,93.9,14,9,0,0,18,17
COc1cc(Nc2nccc(N3CCC(NC(=O)c4cc5ccccc5s4)C3)n2)cc(OC)c1OC (centres unmarked) [GSK1379760],9,13,8,27,0,0,54,20,1,13,14,0,0,39,31,5,0,0,0,0
COc1ccc(CNC(=O)NC2CCN(c3ccnc(Nc4ccc(F)cc4)n3)CC2)cc1 [GSK1379788],0,0,19,0,0,0,0,0,0,0,0,5,0,32,34,0,0,0,0,0
CCCCc1nn2ncccc2c1-c1ccnc(Nc2ccc(N3CCN(C)CC3)cc2)n1 [GW684941],0,0,0,0,7,13,0,0,17,17,25,2,100,96.2,47,50,0,5,0,17
Cl.c1ccc(-c2ccc3c(Nc4ccc5[nH]ccc5c4)ccnc3c2)nc1 [GW440138],0,0,25,0,0,0,5,0,23,0,0,17,99.4,79,43,0,0,0,2,0
Cl.Cl.NCC(NC(=O)c1cc(-c2ccccc2)c(-c2ccnc3[nH]ccc23)s1)c1ccccc1 (centres unmarked) [GSK1321561],14,89,81,5,38,0,0,3,12,0,0,10,99.7,76,35,94.7,82,41,0,13
C[C@@H](Oc1cc(-n2cnc3cc(-c4ccnc(NCCS(C)(=O)=O)c4)ccc32)sc1C(N)=O)c1ccccc1Cl [GSK907232],13,0,14,16,37,5,64,12,17,26,1,0,0,0,12,0,0,0,4,31
c1ccc(-c2cnc3nccnn23)cc1 [AH20685],0,5,0,0,0,0,0,0,0,0,27,0,0,24,20,0,0,0,0,42
COc1cccc(C2=C(Nc3ccc(Cl)c(C(=O)O)c3)C(=O)NC2=O)c1 [SB-390769],11,0,0,0,7,95.9,0,0,99.9,100,20,1,0,36,0,0,0,100,100,18
O=c1[nH]cc(-c2ccc(N3CCOCC3)cc2)c2sc(-c3cn[nH]c3)cc12 [GSK2276055],43,43,63,64,79,0,37,19,23,12,0,0,3,0,0,0,0,35,11,99.8

# — PMC5540273 (PLoS ONE, 2017)
